# Screens as filed in PubChem BioAssay.
# Shown are actives, neighbours in structure and some others; about 9.6% of the full set was active somewhere.
# L major viab: Leishmania major promastigote growth inhibition; Leishmania major promastigotes, resazurin fluorescence viability; inhibition, % at 10 µM; 200,000 compounds, 9% hits; AID 1063; in the data active = inhibition above about 50%;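 also: promastigotes grown with compound for 44 hours at 28 °C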
# HCT116 bCat-KO: beta-catenin-lacking colon tumor cell growth suppression | HCT116 beta-catenin knockout viability, CellTiter-Glo, 60 h; hits give low values | viability, % at 10 µM | 140,000 compounds, 1.5% hits | AID 818;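 active = viability at or under a set limit, the compound median less 4 SD, cut at about 6% in these data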
# INS promoter inh: TRM-6 insulin promoter activity inhibition; AID 1273; inhibition, % at 2 µM; TRM-6 cells (human fetal islet line), insulin promoter-eGFP reporter, imaging; reporter expression induced with tamoxifen; 130,000 compounds, 0.9% hits;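 active = inhibition above the mean plus 3 SD, with well images judged a real hit on visual review, cut at about 60% in these data, passing the limit was not always enough; inconclusive = inhibition over the cutoff but images rejected on review; inactive = inhibition not above the cutoff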
# Insulin prom up: MIN6 insulin promoter up-regulation; MIN6 insulin promoter-GFP reporter, high-content imaging; hits give high values; 190,000 compounds, 0.3% hits; z-score at 5 µM;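 active = z-score above 3 at 5 µM with at least 500 cells counted in the well; inconclusive = wells under 500 cells, flagged as cytotoxic or low count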
# Autophagy HCS: alters autophagy in cells. MEF GFP-LC3 puncta imaging; test concentration mostly 10 µM. calls only at 10 µM (by protocol). 190,000 compounds, 0.98% hits;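 active = percentage of spot-positive cells more than 3 SD above its plate mean, without a fluorescence outlier flag or 80% toxicity; inconclusive = no clear call, values can overlap the other calls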
# HCT116 PTEN-null: growth suppressors of cells with PTEN tumor suppressor deletion; AID 827; viability, % at 10 µM; HCT116 PTEN-null viability, CellTiter-Glo, 60 h; hits give low values; 140,000 compounds, 1.2% hits;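 active = viability at or below a set limit, 4 SD under the median of all tested compounds, cut at about 3.7% in these data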;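 also: PTEN knockout HCT116 line with beta catenin targeted HCT116 as companion control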
# Hits are given with their value; - = inactive; ? = inconclusive; . = no result shown; + = active, no number.
SMILES,L major viab,HCT116 bCat-KO,INS promoter inh,Insulin prom up,Autophagy HCS,HCT116 PTEN-null
Cc1c(C(=O)N(Cc2ccc(N(C)C)cc2)C2CCS(=O)(=O)C2)oc2ccccc12 (stereo unspecified),.,.,.,-,.,.
O=C(CCC(=O)OCC(=O)c1ccc([N+](=O)[O-])cc1)NC1CCCCC1,76.5,-,-,-,-,-
Cc1c(O)c(S(=O)(=O)c2ccccc2)c(=O)n(-c2ccccc2)c1-c1ccccc1,-,-,-,-,-,-
Cc1cc([N+](=O)[O-])ccc1NC(=O)Nc1ccc(F)cc1F,67,.,-,-,-,.
O=C(CSCc1ccc(Cl)cc1)Nc1ccccc1C(=O)N1CCOCC1,-,-,-,-,-,-
CN1CCCN(S(=O)(=O)c2cccc(Cl)c2Cl)CC1,72,.,.,-,-,.
O=c1cc(C(F)(F)F)[nH]c2c(C(F)(F)F)cccc12,-,-,-,-,-,-
Cc1[nH]c2ccccc2c1C(=O)C(C)OC(=O)c1ccc([N+](=O)[O-])o1 (stereo unspecified),99,.,.,.,-,.
CC1(C)CC(NC(=O)Cc2ccccc2[N+](=O)[O-])CC(C)(C)N1,-,-,-,-,-,-
CCOc1ccccc1OCCOc1ccccc1CC,-,-,.,-,-,-
Cc1ccccc1Cn1ccc(=NCc2ccccc2)cc1,100,-,-,?,-,-
Nc1nc(NCc2ccccc2)nc(NCc2ccccc2)c1[N+](=O)[O-],-,-,-,-,-,-
O=C(CSc1nc2ccccc2o1)N1N=C(c2cccs2)CC1c1ccc(F)cc1 (stereo unspecified),97,-,-,-,-,-
C=COCCNC(=O)C(=O)NC(C)C,-,-,-,-,-,-
CC(=O)c1cnc2c(C(=O)O)cnn2c1C,-,-,-,-,-,-
COc1cc(C=Nc2cccc(C)c2)c(O)c([N+](=O)[O-])c1,67.6,-,-,-,-,-
COC(=O)Cc1cc(=O)[nH]c(Nc2nc3ccccc3o2)n1,-,-,-,-,-,-
COc1ccccc1/C=C/C(=O)c1cc(Br)ccc1OC(=O)c1ccco1,60,.,-,.,-,.
COc1cccc(C(=O)N2CCC(N3CC(C)OC(C)C3)CC2)c1 (stereo unspecified),73.5,-,-,-,-,-
On1c(-c2ccc(Cl)cc2)nc2ccccc21,-,.,?,-,-,.
Cc1cccc2cc(CN(Cc3nnnn3Cc3ccco3)C3CCCC3)c3nnnn3c12,59,-,-,-,-,-
COc1ccc2nc(NC(=O)C3CCN(S(=O)(=O)c4cccnc4)CC3)sc2c1,54,-,.,-,-,-
O=C(Nc1nc2ccccc2n1Cc1ccc(Cl)cc1)c1ccco1,-,-,-,-,-,-
CCO[C@H]1OC(C(=O)N2CCN(Cc3ccc4c(c3)OCO4)CC2)=C[C@@H](c2cn(C(C)=O)c3ccccc23)[C@@H]1CCCO,-,.,.,-,-,.
COC(=O)c1sc2nc[nH]c(=O)c2c1C,-,-,.,-,-,-
SMILES,L major viab,HCT116 bCat-KO,INS promoter inh,Insulin prom up,Autophagy HCS,HCT116 PTEN-null
Cc1cc(OCCN2CC(C)OC(C)C2)ccc1[N+](=O)[O-] (stereo unspecified),76,-,-,-,-,-
CCOC(=O)c1nnn(-c2nc(N(C)C)nc(N(C)C)n2)c1C,-,.,.,.,-,.
COc1cccc(C(=O)CN2C(=O)C(C)(C)Oc3ccc(C(=O)N4CCCCCC4)cc32)c1,-,-,-,3.58,-,-
c1ccc(-c2csc3ncnc(NCCCN4CCOCC4)c23)cc1,-,-,-,?,-,-
Cc1cc(NC(=O)c2ccccc2-c2ccccc2C(=O)O)no1,-,-,64,-,-,-
O=c1[nH]c(-c2ccccn2)nc(C(F)(F)F)c1Br,96.7,.,.,-,-,.
CCOC(=O)CCSc1nc(-c2ccccc2)cc(C(F)(F)F)n1,-,-,-,.,-,-
CCOC(=O)c1c(O)c2cc(Cl)ccc2n(CC)c1=O,.,.,.,-,.,.
COc1ccc2c(c1)[nH]c1c(N3CCN(Cc4ccc5c(c4)OCO5)CC3)ncnc12,78,-,-,?,-,-
COC(=O)/C=C1\C(=O)N(c2nc3ccc(OC)cc3s2)C(=S)N1c1ccc(F)cc1,67,-,-,-,-,-
